# Source: PMC7862700, “An all-to-all approach to the identification of sequence-specific readers for epigenetic DNA modifications on cytosine”
# Tests used:
# Experiment in all cases: DAPPL (digital affinity profiling via proximity ligation, sequencing); 10 mM Tris-HCl pH 7.5, 50 mM NaCl, 1 mM DTT, 4% glycerol, room temperature, 30 min; GST-TFs on glutathione beads, 16-mer random dsDNA library, 0.1% formaldehyde crosslink after washing; high values mean tight binding
# Conditions in all cases: protein: recombinant; tags: N-terminal GST; dsDNA, one strand shown
# ELF4 = ELF4 (Homo sapiens, UniProt Q99607 1-663)
# Sequence of ELF4 (Q99607 whole entry, the tested form may be a part): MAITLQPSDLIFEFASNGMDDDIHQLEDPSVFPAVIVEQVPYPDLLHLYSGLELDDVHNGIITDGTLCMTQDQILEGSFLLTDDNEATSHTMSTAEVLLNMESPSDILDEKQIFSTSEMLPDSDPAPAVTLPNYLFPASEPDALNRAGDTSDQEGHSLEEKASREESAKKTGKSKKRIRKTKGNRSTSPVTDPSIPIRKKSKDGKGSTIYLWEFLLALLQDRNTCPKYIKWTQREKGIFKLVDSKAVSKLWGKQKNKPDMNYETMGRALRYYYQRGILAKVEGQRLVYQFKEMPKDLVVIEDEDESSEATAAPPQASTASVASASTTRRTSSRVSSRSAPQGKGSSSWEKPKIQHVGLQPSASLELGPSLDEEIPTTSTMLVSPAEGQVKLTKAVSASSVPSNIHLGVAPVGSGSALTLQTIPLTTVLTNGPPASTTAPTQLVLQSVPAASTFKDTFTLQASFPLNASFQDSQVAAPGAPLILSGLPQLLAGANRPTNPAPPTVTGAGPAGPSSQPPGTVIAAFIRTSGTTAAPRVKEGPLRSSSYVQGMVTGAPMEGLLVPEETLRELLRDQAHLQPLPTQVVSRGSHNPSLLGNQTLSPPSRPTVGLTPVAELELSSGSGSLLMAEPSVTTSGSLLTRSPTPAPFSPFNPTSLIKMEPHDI
# In short: (§1)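 Binding signal is defined as a hexamer's read frequency for one factor over its frequency for the tag-only sample. To obtain reads, GST-fused human transcription factors were expressed in yeast, captured on glutathione beads, barcoded with DNA and pooled with that sample. Pools met 200 nmole of a 16-mer random double-stranded DNA library in Tris/NaCl/DTT/glycerol buffer for 30 min at room temperature before washing, 0.1% formaldehyde crosslinking, proximity ligation (BsaI/T4 ligase, 1 h, 37 °C), PCR and Illumina NextSeq500 sequencing.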
# ELK4 = biological target: T1, ELK4 (Homo sapiens, UniProt P28324-2 1-405)
# T1 sequence: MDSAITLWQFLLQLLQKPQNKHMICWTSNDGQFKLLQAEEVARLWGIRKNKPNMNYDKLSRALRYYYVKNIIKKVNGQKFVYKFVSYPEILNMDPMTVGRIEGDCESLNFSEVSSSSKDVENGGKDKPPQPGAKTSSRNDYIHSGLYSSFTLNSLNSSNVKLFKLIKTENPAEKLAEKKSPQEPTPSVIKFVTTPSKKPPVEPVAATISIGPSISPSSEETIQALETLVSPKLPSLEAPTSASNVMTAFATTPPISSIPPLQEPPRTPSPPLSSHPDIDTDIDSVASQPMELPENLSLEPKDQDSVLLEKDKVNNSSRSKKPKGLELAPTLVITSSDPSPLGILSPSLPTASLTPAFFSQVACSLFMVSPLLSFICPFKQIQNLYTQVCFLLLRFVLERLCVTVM
# In short: as §1
# ETV2 = biological target: T2, ETV2 (Homo sapiens, UniProt O00321 1-342)
# T2 sequence: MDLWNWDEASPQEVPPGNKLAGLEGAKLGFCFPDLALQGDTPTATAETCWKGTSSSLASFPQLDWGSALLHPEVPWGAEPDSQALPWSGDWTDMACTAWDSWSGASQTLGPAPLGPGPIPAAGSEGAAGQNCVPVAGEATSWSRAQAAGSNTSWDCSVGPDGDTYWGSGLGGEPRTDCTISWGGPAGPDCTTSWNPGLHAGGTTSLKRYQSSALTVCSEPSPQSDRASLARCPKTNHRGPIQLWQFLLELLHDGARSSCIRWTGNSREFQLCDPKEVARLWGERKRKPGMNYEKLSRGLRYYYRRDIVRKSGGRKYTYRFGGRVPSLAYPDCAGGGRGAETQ
# In short: as §1
# ELF3 = biological target: T3, ELF3 (Homo sapiens, UniProt P78545 1-371)
# T3 sequence: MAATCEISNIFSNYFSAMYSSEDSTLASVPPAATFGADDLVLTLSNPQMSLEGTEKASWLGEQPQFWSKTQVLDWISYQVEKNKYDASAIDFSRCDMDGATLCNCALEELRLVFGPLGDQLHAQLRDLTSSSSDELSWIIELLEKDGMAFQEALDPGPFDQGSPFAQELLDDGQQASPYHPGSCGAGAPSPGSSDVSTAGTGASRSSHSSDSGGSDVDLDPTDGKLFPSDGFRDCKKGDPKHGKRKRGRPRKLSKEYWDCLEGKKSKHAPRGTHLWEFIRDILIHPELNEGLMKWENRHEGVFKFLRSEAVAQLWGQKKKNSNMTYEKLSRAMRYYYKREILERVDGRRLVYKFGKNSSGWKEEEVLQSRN
# In short: as §1
# CRX = CRX (Homo sapiens, UniProt O43186 1-299)
# Sequence of CRX (O43186 whole entry): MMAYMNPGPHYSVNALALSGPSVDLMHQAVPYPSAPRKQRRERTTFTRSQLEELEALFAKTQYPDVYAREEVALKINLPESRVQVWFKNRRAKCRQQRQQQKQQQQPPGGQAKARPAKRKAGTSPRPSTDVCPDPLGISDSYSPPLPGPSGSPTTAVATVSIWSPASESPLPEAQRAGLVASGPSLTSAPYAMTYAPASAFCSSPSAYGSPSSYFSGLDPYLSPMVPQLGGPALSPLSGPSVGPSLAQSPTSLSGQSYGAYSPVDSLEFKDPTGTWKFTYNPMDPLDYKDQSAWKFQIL
# In short: as §1
# ERF = biological target: T4, ERF (Homo sapiens, UniProt P50548 1-548)
# T4 sequence: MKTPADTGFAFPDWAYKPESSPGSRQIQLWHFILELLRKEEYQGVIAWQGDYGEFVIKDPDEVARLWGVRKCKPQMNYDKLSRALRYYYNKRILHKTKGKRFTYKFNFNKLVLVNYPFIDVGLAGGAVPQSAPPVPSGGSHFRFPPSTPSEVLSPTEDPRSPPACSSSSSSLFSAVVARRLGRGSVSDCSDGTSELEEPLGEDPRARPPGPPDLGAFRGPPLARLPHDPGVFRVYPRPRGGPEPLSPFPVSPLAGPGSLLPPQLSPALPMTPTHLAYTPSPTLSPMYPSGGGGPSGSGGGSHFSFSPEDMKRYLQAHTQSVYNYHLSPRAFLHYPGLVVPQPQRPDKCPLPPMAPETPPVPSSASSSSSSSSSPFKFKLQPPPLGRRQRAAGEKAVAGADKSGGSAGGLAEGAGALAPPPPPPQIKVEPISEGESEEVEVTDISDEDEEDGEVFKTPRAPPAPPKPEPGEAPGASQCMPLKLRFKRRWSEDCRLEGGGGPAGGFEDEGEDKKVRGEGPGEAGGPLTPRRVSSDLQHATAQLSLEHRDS
# In short: as §1
# ETV3L = biological target: T5, ETV3L (Homo sapiens, UniProt Q6ZN32 1-361)
# T5 sequence: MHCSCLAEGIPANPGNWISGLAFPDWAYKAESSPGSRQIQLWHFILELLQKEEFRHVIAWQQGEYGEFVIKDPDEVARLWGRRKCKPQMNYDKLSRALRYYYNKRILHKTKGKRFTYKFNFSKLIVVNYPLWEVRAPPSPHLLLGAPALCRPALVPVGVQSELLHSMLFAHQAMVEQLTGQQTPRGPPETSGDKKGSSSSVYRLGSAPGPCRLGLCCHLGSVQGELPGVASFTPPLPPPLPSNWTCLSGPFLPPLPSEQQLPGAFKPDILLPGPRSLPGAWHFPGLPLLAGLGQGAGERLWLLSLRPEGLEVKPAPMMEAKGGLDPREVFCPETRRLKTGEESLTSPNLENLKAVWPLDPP
# In short: as §1
# ETS2 = biological target: T6, ETS2 (Homo sapiens, UniProt P15036 1-469)
# T6 sequence: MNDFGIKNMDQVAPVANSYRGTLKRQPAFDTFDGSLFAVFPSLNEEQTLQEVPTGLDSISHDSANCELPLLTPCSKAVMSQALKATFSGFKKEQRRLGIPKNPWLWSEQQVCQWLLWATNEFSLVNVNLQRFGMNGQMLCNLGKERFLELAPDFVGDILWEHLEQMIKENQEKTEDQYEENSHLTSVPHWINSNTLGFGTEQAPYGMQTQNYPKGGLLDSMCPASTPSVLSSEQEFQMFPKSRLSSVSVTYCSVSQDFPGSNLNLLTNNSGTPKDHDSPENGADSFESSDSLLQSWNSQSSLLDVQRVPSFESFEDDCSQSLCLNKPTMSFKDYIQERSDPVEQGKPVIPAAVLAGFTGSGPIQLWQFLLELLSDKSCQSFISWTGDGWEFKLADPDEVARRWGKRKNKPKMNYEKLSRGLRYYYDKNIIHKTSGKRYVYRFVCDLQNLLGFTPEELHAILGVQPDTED
# In short: as §1
# ETV7 = biological target: T7, ETV7 (Homo sapiens, UniProt Q9Y603 1-341)
# T7 sequence: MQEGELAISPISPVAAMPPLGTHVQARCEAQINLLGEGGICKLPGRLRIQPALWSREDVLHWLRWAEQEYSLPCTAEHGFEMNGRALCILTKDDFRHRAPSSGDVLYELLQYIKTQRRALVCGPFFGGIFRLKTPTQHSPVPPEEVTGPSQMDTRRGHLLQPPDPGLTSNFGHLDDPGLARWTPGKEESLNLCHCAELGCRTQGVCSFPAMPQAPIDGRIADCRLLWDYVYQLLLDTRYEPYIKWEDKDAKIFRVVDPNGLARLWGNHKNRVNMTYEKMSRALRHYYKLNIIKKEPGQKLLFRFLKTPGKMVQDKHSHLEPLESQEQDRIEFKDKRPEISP
# In short: as §1
# ELF5 = biological target: T8, ELF5 (Homo sapiens, UniProt Q9UKW6-2 1-255)
# T8 sequence: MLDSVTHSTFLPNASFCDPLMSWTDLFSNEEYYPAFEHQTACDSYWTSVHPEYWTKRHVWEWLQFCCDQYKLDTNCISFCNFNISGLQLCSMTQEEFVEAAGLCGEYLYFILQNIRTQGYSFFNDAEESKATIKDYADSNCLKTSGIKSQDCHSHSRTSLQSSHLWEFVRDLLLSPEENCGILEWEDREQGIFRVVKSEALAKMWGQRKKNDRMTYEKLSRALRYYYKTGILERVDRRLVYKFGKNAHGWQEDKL
# In short: as §1
# ETV6 = ETV6 (Homo sapiens, UniProt P41212 1-452)
# Sequence of ETV6 (P41212 whole entry): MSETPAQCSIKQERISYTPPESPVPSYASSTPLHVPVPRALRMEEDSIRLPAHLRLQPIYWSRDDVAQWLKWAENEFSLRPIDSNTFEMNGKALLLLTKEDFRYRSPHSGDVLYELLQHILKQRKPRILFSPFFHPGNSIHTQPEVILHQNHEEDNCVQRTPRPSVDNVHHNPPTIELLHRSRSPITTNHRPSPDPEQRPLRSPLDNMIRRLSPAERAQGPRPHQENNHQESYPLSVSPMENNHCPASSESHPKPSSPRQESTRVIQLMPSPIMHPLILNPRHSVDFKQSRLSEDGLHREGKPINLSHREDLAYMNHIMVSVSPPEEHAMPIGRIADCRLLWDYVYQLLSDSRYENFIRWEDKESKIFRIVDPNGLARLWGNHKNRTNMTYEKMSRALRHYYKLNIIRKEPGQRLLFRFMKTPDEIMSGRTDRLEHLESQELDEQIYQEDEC
# In short: as §1
sequence,measurement,setting,value
TTGACG,binding signal,ELF4,"1.15 fold enrichment (6-mer frequency, TF over GST control)"
same,binding signal,ELK4,"1.21 fold enrichment (6-mer frequency, TF over GST control)"
same,binding signal,ETV2,"1.23 fold enrichment (6-mer frequency, TF over GST control)"
same,binding signal,ELF3,"1.21 fold enrichment (6-mer frequency, TF over GST control)"
same,binding signal,CRX,"1.01 fold enrichment (6-mer frequency, TF over GST control)"
same,binding signal,ERF,"1.27 fold enrichment (6-mer frequency, TF over GST control)"
same,binding signal,ETV3L,"1.12 fold enrichment (6-mer frequency, TF over GST control)"
same,binding signal,ETS2,"1.08 fold enrichment (6-mer frequency, TF over GST control)"
same,binding signal,ETV7,"1.19 fold enrichment (6-mer frequency, TF over GST control)"
same,binding signal,ELF5,"1.07 fold enrichment (6-mer frequency, TF over GST control)"
same,binding signal,ETV6,"1.15 fold enrichment (6-mer frequency, TF over GST control)"
